TDP1 inh – qHTS Assay for Inhibitors of Tyrosyl-DNA Phosphodiesterase (TDP1); Tyrosyl-DNA phosphodiesterase 1 (Homo sapiens), Q9NUW8; recombinant TDP1, AlphaScreen DNA substrate cleavage; Potency, µM (series often up to 130 µM), without a hit: at the top dose activity change, negative = inhibition, actives largely listed as inhibitors; 350,000 tested, 0.28% active; AID 485290, 2010; also: potency is read from the fitted curve at half-maximal effect; % is scaled to controls: 0 for no effect and ±100 for the full control effect; nearly all actives have a fitted effect of over 40% in size
Target sequence (Q9NUW8 whole entry, looked up): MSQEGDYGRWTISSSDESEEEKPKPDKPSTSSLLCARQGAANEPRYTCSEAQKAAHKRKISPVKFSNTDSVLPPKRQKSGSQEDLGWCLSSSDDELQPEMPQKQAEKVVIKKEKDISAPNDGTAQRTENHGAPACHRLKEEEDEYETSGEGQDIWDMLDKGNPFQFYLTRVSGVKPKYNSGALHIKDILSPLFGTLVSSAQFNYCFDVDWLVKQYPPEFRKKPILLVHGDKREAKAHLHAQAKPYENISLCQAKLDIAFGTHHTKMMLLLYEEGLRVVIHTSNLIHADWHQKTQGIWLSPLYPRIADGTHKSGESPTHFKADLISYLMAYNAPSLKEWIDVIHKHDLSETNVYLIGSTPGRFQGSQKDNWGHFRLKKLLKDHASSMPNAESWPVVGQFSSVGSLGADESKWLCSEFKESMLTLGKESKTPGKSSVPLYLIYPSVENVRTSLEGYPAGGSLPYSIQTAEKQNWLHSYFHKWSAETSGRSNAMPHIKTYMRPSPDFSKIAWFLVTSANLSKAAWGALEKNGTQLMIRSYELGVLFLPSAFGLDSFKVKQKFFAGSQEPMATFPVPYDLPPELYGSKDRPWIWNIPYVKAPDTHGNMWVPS
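Enzyme-compound mixtures sat 15 min at room temperature, followed by a 5 min reaction with 15 nM final substrate and 10 min with AlphaScreen beads. Recombinant human Tdp1 was used at 1 nM final.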
TGFb SMAD3 inh – qHTS for Inhibitors of TGF-b | 410,000 tested, 1.2% active | HepG2 CAGA-GFP TGF-b/SMAD3 reporter, GFP fluorescence, 18 h; TGF-beta stimulated, 500 pg/mL final | Potency, µM (titrated, usually from 46.1 µM), without a hit: top-dose activity, negative = inhibition, most hits filed as inhibitors; also: potency is read from the fitted curve at half-maximal effect; % is scaled to controls: 0 for no effect and ±100 for the full control effect; nearly all actives have a fitted effect of over 65% in size
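HEPG2 CAGA-GFP reporter cells (1000/well, DMEM with 1% FBS) received compounds, then recombinant TGF-beta at 500 pg/mL final for 18 hours at 37 degrees C. Per-cell GFP summed per well was normalised to unstimulated and stimulated DMSO controls before curve fitting.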
HepG2 tox – qHTS for Inhibitors of TGF-b: Cytotox Counterscreen; HepG2 CAGA-GFP viability, ATP luminescence, 18 h; Potency, µM (titrated, usually from 46.1 µM), for inactives: top-dose activity change, negative = cytotoxicity, usual class: cytotoxic; 410,000 tested, 0.76% active; AID 588856, 2011; also: potency is read from the fitted curve at half-maximal effect
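CellTiter-Glo luminescence gave cytotoxicity after 18 hours at 37 degrees C. The cells were HepG2 CAGA-GFP in 1% FBS DMEM, stimulated with 500 pg/mL TGF-beta after compound addition. %Activity was normalised to no-cell wells (complete cell-killing) and DMSO (no toxicity), and curves were fitted and classified.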
IL-1B inflam inh – qHTS for Inhibitors of Inflammasome Signaling: IL-1-beta AlphaLISA Primary Screen. THP-1 LPS/ATP IL-1B secretion, AlphaLISA, 16 h; active compounds read low. activity change, % at 57.5 µM. 360,000 tested, 4.7% active; in the data active = activity change below about -50%; inconclusive = mostly about -30% to -49%; also: % is scaled to controls: 0 for no effect and ±100 for the full control effect
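THP-1 cells pretreated 1 hr with compounds (up to 57.5 uM final), then stimulated with LPS (250 ng/mL final) plus ATP (1.25 mM final); secreted IL-1B measured by AlphaLISA after 16 hr, decreased signal indicating inhibition.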
DT40 TDP1 no CPT – qHTS for Inhibitors of human tyrosyl-DNA phosphodiesterase 1 (TDP1): qHTS in cells in absence of CPT; DT40 Tdp1-/- hTDP1 cells, no CPT, ATP luminescence, 48 h; Potency, µM (highest dose often 46.2 µM), for the others: at the highest dose activity change, negative = growth inhibition, usual class: inhibitors; 420,000 tested, 15% active; AID 686978, 2013; also: potency is read from the fitted curve at half-maximal effect; % is scaled to controls: 0 for no effect and ±100 for the full control effect; nearly all actives have a fitted effect of over 55% in size
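Luminescent ATP content (CellTiter-Glo) served as the growth readout. Knockout chicken DT40 cells expressing human TDP1 were exposed to compounds without camptothecin for a minimum 48 hr at 37 °C.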
TDP1 cell CPT – qHTS for Inhibitors of human tyrosyl-DNA phosphodiesterase 1 (TDP1): qHTS in cells in presence of CPT; chicken DT40 Tdp1-/-;hTDP1 cells + 20 nM CPT, ATP luminescence, 48 h; Potency, µM (series often up to 46.2 µM), inactives show at the highest dose activity change, negative = growth inhibition, hits mostly inhibitors; 420,000 tested, 12% active; AID 686979, 2013; also: potency is read from the fitted curve at half-maximal effect; % is scaled to controls: 0 for no effect and ±100 for the full control effect; nearly all actives have a fitted effect of over 55% in size
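Chicken DT40 Tdp1-/- cells complemented with human TDP1, 400 cells/well, exposed to compounds plus 20 nM camptothecin for at least 48 h at 37 C; viability read as ATP content by CellTiter-Glo luminescence.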
Starred values were filed as active, the others as inactive; ? = inconclusive; . = no result shown; [ ] = dose if it differs, or a comment. In the library only some 18% were active in any assay of this set; here they are far more common. Unless noted, calls follow the shape of the dose curve; as a rule, active = well fitted curve in the direction sought with a large enough effect; inconclusive = small, poorly fitted or top-dose-only effect, or another doubt; inactive = no such curve, though single readings can be large; an effect the other way counts as inactive or inconclusive.

SMILES | TDP1 inh | TGFb SMAD3 inh | HepG2 tox | IL-1B inflam inh | DT40 TDP1 no CPT | TDP1 cell CPT
Cc1ccc2c(Sc3ccc(Cl)cc3)c(C(=O)N3CCCCC3)[nH]c2c1 | 11% | ? | -109% | . | ? | ?
OCCOCCn1c(C(CO)Nc2nc(-c3ccc(Cl)cc3)cs2)nc2ccccc21 (stereo unspecified) | . | ? | -35% | ? | 18µM* | 29µM*
O=C(C[C@H]1C/C=C\CC[C@H](Cc2ccc(F)cc2)C(=O)OC[C@@H](Cc2c[nH]c3ccccc23)NC1=O)NCCO | 2% | 0% | 0% | 7 | ? | ?
N/C(=N\OC(=O)COc1cc(Cl)c(Cl)cc1Cl)c1ccccn1 | 5% | -8% | -18% | 2 | -5% | -2%
CC(C)(C)c1ccc(C(=O)N2CCC2(C)C(=O)Nc2cnc3ccccc3c2)cc1 (stereo unspecified) | . | -7% | -21% | -8 | 26µM* | 23µM*
CC1CCCCC1NC(=O)CN1C(=O)CSc2cc(S(=O)(=O)N3CCCCCC3)ccc21 (stereo unspecified) | 5% | 12% | -10% | -25 | 21µM* | ?
C=CCC[C@@H](Cc1ccc(F)cc1)C(=O)OC[C@H](Cc1c[nH]c2ccccc12)NC(=O)[C@@H](CC=C)CC(=O)N[C@@H](CO)Cc1ccccc1 | 1% | ? | -49% | -3 | ? | 21µM*
Cc1ccccc1Cn1c(Cc2ccccc2)nc2ccccc21 | -3% | -22% | -6% | -20 | 18µM* | ?
COc1ccc2[nH]c3c(c2c1)CCN1C(=O)N([C@@H](C)C(=O)NCc2ccc(F)cc2)C(=O)[C@]31C | . | -13% | -13% | -13 | ? | -12%
O=C(NC1CCN(S(=O)(=O)c2ccccc2F)CC1)c1ccco1 | 3% | 1% | -7% | -12 | -4% | -5%
Cc1cc(C)c(Cn2cnc(-c3ccc([N+](=O)[O-])cc3)c2)c(C)c1 | 6% | ? | -32% | -64* | 15µM* | 13µM*
CN(CC(=O)Nc1ccc(S(=O)(=O)N2CCCC2)cc1)Cc1ccc(Cl)cc1Cl | 0% | ? | -5% | 10 | ? | 18µM*
O=[N+]([O-])c1nn(-c2ccc3c(c2)OCCO3)n(O)c1=NC1CCCCC1 | 12% | -16% | -17% | -25 | ? | 21µM*
O=C(OCC(=O)N1CCCc2ccccc21)c1cc(Cl)ccc1O | 3% | -9% | -2% | 16 | 13% | -15%
CNCc1ccccc1Sc1cc(O)ccc1O | 11% | ? | 0% | -100* | 3.7µM* | 1.8µM*
CN(C[C@H](Cc1ccccc1)N(C[C@@H](CC1CCCCC1)N(CCc1ccccc1)N=O)N=O)N=O | 4% | ? | 3% | 28 | ? | ?
CCCCOc1ccc(CSCCN=C(N)N)cc1 | -5% | -28% | -6% | -81* | 4.6µM* | ?
Cc1ccc(S(=O)(=O)N2CCCCC2C(=O)N(C)c2ccccc2)cc1 (stereo unspecified) | . | -6% | -4% | 24 | 15µM* | 16µM*
Cc1ccc(-n2ncc3c(Nc4ccc5c(c4)OCCO5)ncnc32)cc1C | 8% | 4% | -31% | . | 18µM* | 21µM*
COC(=O)[C@@]12C[C@@H](CC(=O)NCc3cccc4ccccc34)C(=O)N(Cc3ccc4c(c3)OCO4)C1=CCC(C)(C)C2 | . | . | . | -87* | 13µM* | ?
COc1ccc(C2CC2/C(=N/O)c2ccccn2)cc1 (stereo unspecified) | -3% | 6% | -1% | 2 | ? | 13µM*
O=S(=O)(NCCSc1nnnn1-c1ccccc1)c1ccc(F)cc1 | 7% | -20% | -17% | . | ? | ?
O=C(O)c1cn(-c2ccc(F)cc2)c(=O)c2ccccc12 | 3% | 2% | -18% | 21 | 1% | 41%
COc1ccc([C@@H]2CC=C(C(=O)O)[C@H](c3ccc(Cl)cc3)N2S(=O)(=O)c2ccc(Cl)cc2)cc1 | 4% | 25% | 5% | 0 | -2% | ?
COc1cc(F)c(S(=O)(=O)N2CCN(S(=O)(=O)c3ccc4c(c3)OCCO4)CC2)c(F)c1 | 1% | . | . | . | . | .
SMILES | TDP1 inh | TGFb SMAD3 inh | HepG2 tox | IL-1B inflam inh | DT40 TDP1 no CPT | TDP1 cell CPT
CCOC(=O)C1C(=O)Oc2ccc3ccccc3c2C1C1CCOC1=O (stereo unspecified) | 7% | 21% | -12% | 16 | 15µM* | ?
CCC(=O)Nc1nc(C)c(-c2csc(Nc3ccccn3)n2)s1 | 5% | ? | -16% | -96* | ? | ?
Cc1cc(C)c(C#N)c(SCC(=O)Nc2cc(C)on2)n1 | 0% | 11% | -13% | 0 | -8% | -7%
O=C(Cn1cc(SCc2c(F)cccc2Cl)c2ccccc21)N1CCCCC1 | -3% | -20% | -7% | . | ? | ?
CCN(Cc1ccccc1)Cc1c(O)ccc2c(=O)c(-c3ccc(Cl)cc3)coc12 | . | -10% | -4% | . | 21µM* | ?
COc1cccc(CNc2nc3cc(-c4cccc(Cl)c4)sc3c(=O)n2C)c1 | . | -6% | -11% | 30 | -12% | -29%
CN(C(=O)c1cccc(NC(=O)Cc2cccc(NC(=O)C3CCCN(C(=O)CCc4ccccc4)C3)c2)c1)C1CCC1 (stereo unspecified) | . | ? | -33% | -18 | 21µM* | ?
CCC(=O)N1CCN(c2ccc(OC)cc2[N+](=O)[O-])CC1 | 2% | 54% | -4% | -13 | -19% | -6%
COc1cc(N(C)C)cc(CN(C)CCc2ccc([N+](=O)[O-])cc2)c1O | 2.2µM* | . | . | . | . | .
COc1ccccc1C(=O)Nc1ccc(S(=O)(=O)Nc2nc(C)cc(C)n2)cc1 | 2% | 3% | 4% | . | 5% | 2%
CCCCCc1ccc(S(=O)(=O)NCCc2ccncc2)cc1 | 2% | -5% | -17% | ? | 16µM* | 21µM*
CCOc1ccc(-c2csc(NC(=O)CSC3=NC(=O)CN3C(C)=O)n2)c2ccccc12 | 8% | -4% | 8% | -19 | -30% | 1%
CC(C)(NS(=O)(=O)OCC(Cl)(Cl)Cl)c1ccccc1 | . | 2% | 5% | 16 | -4% | -23%
Cc1cnc(CNc2ncncc2-c2c(C)noc2C)cn1 | . | . | . | . | 2.6µM* | 3.7µM*
